{"source": "PubChem BioAssay", "note": "The source made the active and inactive calls.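 How the source made its calls: active means inhibition above 50%; inactive means the rest.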", "data": [{"assay": "human hepatoma cell viability loss – ATP luminescence, cytotoxicity control for P. falciparum antimalarial project, primary screen (AID 2303);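 further: 0% = DMSO wells and 100% = digitonin-killed cells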", "conditions": "HepG2 viability, 24-48 h, at 10 µM, active compounds read high", "values": [{"molecule": "CCN(CC)CCN(Cc1ccc(-c2ccc(C(F)(F)F)cc2)cc1)C(=O)Cn1c(CCc2cc(F)cc(F)c2F)nc(=O)c2ccccc21", "inhibition": "36% (inactive)"}, {"molecule": "CC(C)c1cc(Oc2c(I)cc(CCCc3ncc[nH]3)cc2I)ccc1O", "inhibition": "28% (inactive)"}, {"molecule": "c1ccc2c(c1)ncc1c3ccccc3[nH]c21", "inhibition": "-1% (inactive)"}, {"molecule": "CSc1ccc(CN2CCC(NC(=O)c3ccc(-c4ccc(N(C)C)cc4)s3)CC2)cc1", "inhibition": "30% (inactive)"}, {"molecule": "Cc1cc(NC(=O)Nc2cccc(N(C)C)c2)c2ccccc2n1", "inhibition": "0% (inactive)"}, {"molecule": "CN(CCN1CCCC1)c1nc2ccc(-n3cnc4cc(-c5ccc(Cl)cc5)sc4c3=O)cc2[nH]1", "inhibition": "76% (active)"}, {"molecule": "CC(C)n1c(C2CCN(CC3CCN(C(=O)/C=C/c4ccc(Cl)c(Cl)c4)CC3)CC2)nc2ccccc21", "inhibition": "36% (inactive)"}, {"molecule": "Cc1ccc(NC(=O)Nc2ccc(Cl)c(C(F)(F)F)c2)cc1-c1ccc(C(=O)Nc2ccncc2)cc1", "inhibition": "77% (active)"}, {"molecule": "O=S(=O)(c1cccc(C(F)(F)F)c1)N1CCC(CO)(Cc2cccc(C(F)(F)F)c2)CC1", "inhibition": "3% (inactive)"}, {"molecule": "CCOc1ccc(CCC(=O)O)cc1OCC", "inhibition": "60% (active)"}, {"molecule": "COc1ccc2nccc([C@@H](O)CN3CCC(NCc4nc5c(C#N)cccc5[nH]4)CC3)c2c1", "inhibition": "-3% (inactive)"}, {"molecule": "COc1ccc(C(O)CNC(C)CCc2ccccc2)cc1C(F)(F)F", "note": "(stereo not given)", "inhibition": "3% (inactive)"}, {"molecule": "COc1cccc2cc(C(=O)N[C@@H](CC(C)C)C(=O)N[C@H](/C=N/NC(=O)c3ccccc3)Cc3cnc[nH]3)oc12", "inhibition": "3% (inactive)"}, {"molecule": "O=C(NCc1cccc2ccccc12)C1CCCN(C(=O)c2ccc(O)c(-c3ccc(Cl)c(Cl)c3)c2)C1", "note": "(stereo not given)", "inhibition": "1% (inactive)"}, {"molecule": "Cc1ccccc1C1CCN(C2CCC(NC(=O)c3cncc(-c4ccccc4)c3)CC2)CC1", "note": "(stereo not given)", "inhibition": "27% (inactive)"}, {"molecule": "O=S(=O)(NC1CCN(c2ccnc3cc(Cl)ccc23)C1)c1ccc(C(F)(F)F)cc1", "note": "(stereo not given)", "inhibition": "20% (inactive)"}, {"molecule": "O=C(Nc1ccc(OC2CCN(Cc3ccsc3)C2)c(Cl)c1)c1ccsc1", "note": "(stereo not given)", "inhibition": "4% (inactive)"}, {"molecule": "O=C(CCc1cnc[nH]1)Nc1cccc(-c2ccc(-c3nc4ccccc4[nH]3)s2)c1", "inhibition": "11% (inactive)"}, {"molecule": "Cc1cccc2c3c([nH]c12)C1(CCN(CCc2ccccc2)CC1)NC(C(=O)NCc1ccccc1)C3", "note": "(stereo not given)", "inhibition": "10% (inactive)"}, {"molecule": "Cc1cc(CNC(=O)c2ccc(-c3ccc(-c4nc5ccc(C(F)(F)F)cc5[nH]4)s3)cc2)on1", "inhibition": "15% (inactive)"}, {"molecule": "Oc1ccc(CCNc2nc(NCCOc3cccc4ccccc34)nc(N3CCNCC3)n2)cc1", "inhibition": "21% (inactive)"}, {"molecule": "Nc1c(Cl)cc(C(O)CNCCCCCCOCCc2ccc(CO)s2)cc1Cl", "note": "(stereo not given)", "inhibition": "1% (inactive)"}, {"molecule": "N#Cc1ccc(NC(=O)c2ccc(C(=O)NCCCCN3CCC(c4ccc5c(c4OCCOC4CCCCO4)CCCC5)CC3)cc2)cc1", "note": "(stereo not given)", "inhibition": "72% (active)"}, {"molecule": "CCCc1cc(Cc2cnc(N)nc2N)cc(CCC)c1O", "inhibition": "64% (active)"}, {"molecule": "CCn1c(C)cc(C=C2SC(=Nc3ccccc3)NC2=O)c1C", "inhibition": "27% (inactive)"}, {"molecule": "COc1cccc(CNC(=O)[C@H]2CNCCN2C(=O)CCCc2ccccc2)c1", "inhibition": "56% (active)"}, {"molecule": "Clc1ccc(CNc2nc(NCCc3cnc[nH]3)nc(N3CCCC4CCCCC43)n2)cc1", "note": "(stereo not given)", "inhibition": "10% (inactive)"}, {"molecule": "CS(=O)(=O)c1ccc(CNCc2cccc(-c3ccc(-c4nc5ccc(C(F)(F)F)cc5[nH]4)cc3)c2)cc1", "inhibition": "31% (inactive)"}, {"molecule": "O=C(NCc1cccc(C(F)(F)F)c1)C(c1cc2ccccc2o1)N1CCN(C(c2ccccc2)c2ccccc2)CC1", "note": "(stereo not given)", "inhibition": "-4% (inactive)"}, {"molecule": "CCOc1ccccc1C(=O)N1CCc2cc3nccc(N4CCN5CCC[C@H]5C4)c3cc21", "inhibition": "4% (inactive)"}]}]}
